Among the test systems are RPMI-8226 leukemia; OVCAR-8 ovarian; OVCAR-5 ovarian; OVCAR-4 ovarian; SK-OV-3 ovarian; IGROV1 ovarian; OVCAR-3 ovarian; HS 578T breast; NCI/ADR-RES ovarian; T-47D breast; BT-549 breast; MDA-MB-435 melanoma; SW-620 colon; MCF7 breast; HCT-116 colon; HCC-2998 colon; KM12 colon.
Test in all cases: NCI-60 one-dose screen, 48 h (100 = growth as untreated, 0 = no growth, -100 = all killed)
What all share (conditions): 10 µM unless noted

Each structure is given as a SMILES string. About 83,000 compounds went through this panel and 20% of them were active in at least one assay; those are over-represented in the sample as a whole.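 Plates (96-well) were seeded with cells, treated with compound at one concentration, and incubated for 48 hours before percent growth was determined.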 A number with no mark means an inactive call. Activity calls are given as the source filed them. Rule for the calls: active = growth percent below 10; inactive = the rest.

With `O=C(CSc1nc2ccc([N+](=O)[O-])cc2[nH]1)Nc1cccc([N+](=O)[O-])c1`, the growth in the assay with RPMI-8226 leukemia was 11.9%; in the assay with OVCAR-8 ovarian, 60%; in the assay with OVCAR-5 ovarian, 82.6%; with OVCAR-4 ovarian it was 28.7%; in the assay with SK-OV-3 ovarian, 55.8%; with IGROV1 ovarian, 59.1%. Also, the growth is 38.9% in the assay with OVCAR-3 ovarian; 66.9% in the assay on HS 578T breast; 66.9% in the assay on NCI/ADR-RES ovarian; 16.2% in the assay with T-47D breast; 59% in the assay on BT-549 breast; 43.8% with MDA-MB-435 melanoma. For the same molecule, the growth with SW-620 colon was 73.8%; in the assay with MCF7 breast, 52.8%; in the assay with HCT-116 colon, 33.6%; with HCC-2998 colon, 62.9%; with KM12 colon it was 57.4%.
For `CC(=O)c1c(Nc2ccc(F)c(F)c2F)[nH]c2c(F)cc(F)cc2c1=O`, the growth was -10.6% (active) with RPMI-8226 leukemia; 5.38% (active) with OVCAR-8 ovarian; 12.8% in the assay with OVCAR-5 ovarian; 12.1% in the assay with OVCAR-4 ovarian; -4.26% (active) in the assay with SK-OV-3 ovarian; 7.99% (active) in the assay on OVCAR-3 ovarian. The growth is 4.13% (active) with HS 578T breast; 1.67% (active) with NCI/ADR-RES ovarian; -14.4% (active) in the assay on MDA-MB-435 melanoma; 7.98% (active) in the assay on SW-620 colon; 0.843% (active) in the assay with MCF7 breast; 3.09% (active) in the assay with HCT-116 colon. Moreover, the growth with HCC-2998 colon was 7.96% (active); in the assay with KM12 colon, 2.32% (active).
With `O=c1[nH]cnc2c1C(c1ccc(Br)cc1)c1sc3c(F)cccc3c1O2` (configuration not stated), the growth was 60.4% in the assay on RPMI-8226 leukemia; 95.3% in the assay with OVCAR-8 ovarian; 94.9% with OVCAR-4 ovarian; 117% in the assay on SK-OV-3 ovarian; 84.4% with IGROV1 ovarian; 107% in the assay on OVCAR-3 ovarian. The growth in the assay on HS 578T breast is 85.2%; in the assay on NCI/ADR-RES ovarian it was 100%; in the assay on T-47D breast, 83.9%; with BT-549 breast, 99.1%; in the assay on MDA-MB-435 melanoma, 100%; in the assay with SW-620 colon, 90.6%. Further, the growth in the assay on MCF7 breast is 77.3%; in the assay on HCT-116 colon, 98.9%; in the assay with HCC-2998 colon, 111%; with KM12 colon, 88.8%.
For `Cc1ccc(C)c(-n2c(-c3ccc(Br)cc3)csc2=NC(=O)c2ccccc2F)c1`, the growth was -11.2% (active) in the assay on RPMI-8226 leukemia; 65.3% in the assay with OVCAR-8 ovarian; 112% in the assay with OVCAR-5 ovarian; 40.6% in the assay with OVCAR-4 ovarian; 86.9% in the assay with SK-OV-3 ovarian; 213% with IGROV1 ovarian. Also, the growth in the assay on OVCAR-3 ovarian is 75.5%; in the assay with HS 578T breast, 101%; with NCI/ADR-RES ovarian it was 56.7%; in the assay on T-47D breast it was 41.3%; in the assay on BT-549 breast it was 28.7%; in the assay with MDA-MB-435 melanoma, 67.2%. Besides, the growth is 69.6% with SW-620 colon; 59.1% in the assay on MCF7 breast; 22.9% with HCT-116 colon; 117% in the assay on HCC-2998 colon; 60.8% in the assay with KM12 colon.
With `CCSC1=CC(=O)c2ccccc2C1=O`, the growth in the assay on RPMI-8226 leukemia was 45.7%; with OVCAR-8 ovarian, 49.4%; in the assay on OVCAR-5 ovarian it was 116%; in the assay on OVCAR-4 ovarian, -95.2% (active); with SK-OV-3 ovarian, 95.6%; in the assay on IGROV1 ovarian it was 59.5%. Also, the growth is -26.7% (active) in the assay on OVCAR-3 ovarian; 94.8% with HS 578T breast; 71.8% with NCI/ADR-RES ovarian; -41.9% (active) in the assay with T-47D breast; 91.4% in the assay on BT-549 breast; 80.2% in the assay on MDA-MB-435 melanoma. For the same molecule, the growth with SW-620 colon is 54.9%; with MCF7 breast it was 12.9%; in the assay with HCT-116 colon, 2.56% (active); with HCC-2998 colon, 117%; with KM12 colon, 93.8%.
With `CCN(CC)CCNC(=O)c1ccc(-c2nc3ccc4[nH]ncc4c3c3c2CCCC3)cc1`, the growth is 52.1% with RPMI-8226 leukemia; 59% in the assay with OVCAR-8 ovarian; 87.3% with OVCAR-5 ovarian; 76.1% with OVCAR-4 ovarian; 44.1% with SK-OV-3 ovarian; 35.3% in the assay on IGROV1 ovarian. For the same molecule, the growth was 78.4% in the assay on OVCAR-3 ovarian; 41.6% in the assay on HS 578T breast; 70.9% in the assay on NCI/ADR-RES ovarian; 44.6% in the assay with T-47D breast; 59.5% with BT-549 breast; 42.9% in the assay with MDA-MB-435 melanoma. Also, the growth in the assay with SW-620 colon was 28.4%; in the assay on MCF7 breast, 62.4%; in the assay with HCT-116 colon, 24.1%; with HCC-2998 colon, 84.3%; in the assay with KM12 colon, 46.2%.
For `CCOC(=O)n1cc(-c2nonc2-c2cn(C)c3ccccc23)c2ccccc21`, the growth is 38.9% with RPMI-8226 leukemia; 51.6% in the assay with OVCAR-8 ovarian; 55.6% in the assay with OVCAR-5 ovarian; 59.9% with OVCAR-4 ovarian; 45% in the assay on SK-OV-3 ovarian; 46.8% in the assay on IGROV1 ovarian. For the same molecule, the growth in the assay on OVCAR-3 ovarian is 25.1%; in the assay on HS 578T breast, 29.3%; in the assay on NCI/ADR-RES ovarian it was 15.2%; with T-47D breast it was 40.6%; in the assay with BT-549 breast it was 55.3%; with MDA-MB-435 melanoma, -8% (active). Further, the growth in the assay on SW-620 colon is 18.8%; in the assay on MCF7 breast, 21.6%; in the assay with HCT-116 colon, 22.3%; in the assay on KM12 colon, 29.1%.
Regarding `O=C1Nc2ccccc2/C1=C/c1cn(C[C@@H](O)Cn2c3ccccc3c(=O)c3ccccc32)c2ccccc12`, the growth in the assay with RPMI-8226 leukemia was 67.1%; in the assay on OVCAR-8 ovarian, 68.5%; in the assay on OVCAR-5 ovarian it was 86.7%; in the assay on OVCAR-4 ovarian, 88%; with SK-OV-3 ovarian it was 73.3%; in the assay with IGROV1 ovarian it was 53.7%. The growth was 73.5% in the assay on OVCAR-3 ovarian; 62.8% in the assay on HS 578T breast; 85.4% in the assay with NCI/ADR-RES ovarian; 62.7% in the assay on T-47D breast; 73.3% with BT-549 breast; 85.1% in the assay on MDA-MB-435 melanoma. Besides, the growth is 78.7% in the assay with SW-620 colon, 45.9% in the assay with MCF7 breast, 57.7% with HCT-116 colon and 68.2% in the assay on KM12 colon.
Take `COc1ccc2nc(Cl)c(/C=C/C(=O)c3ccc(NC(=O)CSc4nnc(-c5ccc(Cl)c(Cl)c5)n4-c4ccccc4)cc3)cc2c1`: the growth was 62% in the assay with RPMI-8226 leukemia; 92.1% in the assay on OVCAR-8 ovarian; 102% in the assay on OVCAR-5 ovarian; 103% in the assay with OVCAR-4 ovarian; 91.4% in the assay with SK-OV-3 ovarian; 76.3% in the assay with IGROV1 ovarian. For the same molecule, the growth in the assay on OVCAR-3 ovarian was 105%; with HS 578T breast, 89.3%; in the assay on NCI/ADR-RES ovarian, 102%; in the assay on T-47D breast, 83.5%; with BT-549 breast, 80%; in the assay with MDA-MB-435 melanoma it was 95.6%. Moreover, the growth in the assay with SW-620 colon was 92.3%; in the assay with MCF7 breast it was 82.5%; in the assay on HCT-116 colon it was 68.6%; in the assay on HCC-2998 colon it was 105%; in the assay on KM12 colon, 98.4%.

(Values after PubChem BioAssay (NCI).)
